Pf growth 96h – Primary qHTS for delayed death inhibitors of the malarial parasite plastid, 96 hour incubation | 320,000 compounds, 6.9% hits | AID 504834, 2011 | Potency, µM (top dose mostly 28.7 µM), inactives show at the top dose activity change, negative = inhibition, most hits filed as inhibitors | P. falciparum luciferase reporter growth, 96 h; further: potency means the concentration at half of the fitted maximal effect; on the % scale 0 is the no-effect control and ±100 the full control effect
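Infected RBCs, 2% Hct / 0.05% parasitemia final; luciferase-reporter P. falciparum; cpd 96 h, 37 C, 5% CO2; luciferase detection reagent; luminescence.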
Cycloheximide cs – Cycloheximide Counterscreen for Small Molecule Inhibitors of Shiga Toxin; AID 2314, 2010; max response, %; cell reporter, cycloheximide protein synthesis inhibition counterscreen; 300,000 compounds, 12% hits; in the data active means max response mostly above about 13%, no sharp cut-off; inactive means mostly below about 14%; further: read at 38.3 µM for the half of the compounds with a filed dose; 0% is about no effect
Pf growth 48h – Primary qHTS for delayed death inhibitors of the malarial parasite plastid, 48 hour incubation. P. falciparum luciferase growth in erythrocytes, 48 h. Potency, µM (top dose mostly 28.7 µM), for the others: at the top dose activity change, negative = inhibition, most hits filed as inhibitors. 310,000 compounds, 5.9% hits; further: potency means the concentration at half of the fitted maximal effect; on the % scale 0 is the no-effect control and ±100 the full control effect
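Cell-based growth assay: transgenic P. falciparum expressing firefly luciferase, cultured in red cells within RPMI 1640 containing 0.5% w/v Albumax, 24 mM bicarbonate and gentamycin. A drop in luciferase activity indicates inhibition.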
Shiga toxin inh – A qHTS for Small Molecule Inhibitors of Shiga Toxin; 290,000 compounds, 9.2% hits; inhibition, % at 38.7 µM; AID 2315, 2010; Vero cells, Shiga toxin protein synthesis inhibition reporter; in the data active means inhibition mostly above about 28%, no sharp cut-off; inactive means mostly below about 43%; further: 0% is about no effect
HCV inhibitor – qHTS Assay for Inhibitors of Hepatitis C Virus (HCV). Huh7.5.1 HCVcc-Cre infection, luciferase reporter, 44 h. Potency, µM (top dose mostly 41.8 µM), inactives show top-dose activity change, negative = inhibition, actives largely listed as inhibitors. 340,000 compounds, 3.4% hits. AID 651820, 2012; further: potency means the concentration at half of the fitted maximal effect; on the % scale 0 is the no-effect control and ±100 the full control effect
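Compounds are dispensed onto cells plated 4 h earlier at 1,000 per well, with HCVcc-Cre virus (about 0.5 moi) added next. Following 44 h of culture, luminescent signal is measured for 15 sec after 15 min with substrate at room temperature.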
HCMV antiviral – qHTS Assay for inhibitors of the human cytomegalovirus (HCMV); HFF cells, HCMV-luciferase reporter, 72 h; active compounds read low; activity change, negative = inhibition, % at 57.5 µM; 410,000 compounds, 4.5% hits; in the data active means activity change below about -60%; inconclusive means no clear call, values can overlap the other calls; inactive means above about -39%; further: on the % scale 0 is the no-effect control and ±100 the full control effect
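Screen run at 2 compound doses on HFFs infected with reporter HCMV, MOI 1 PFU/cell. Luciferase activity from cell lysates at 72 h post infection gave inhibition relative to buffer-only and Salinomycin wells.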
The depositor's hits bear a star; i = inactive; ? = inconclusive; nt = no result shown; + = active, no number; [ ] = dose if it differs, or a comment. An excerpt weighted towards active compounds, which were near 21% of everything screened. Unless noted, the call rests on the fitted dose curve; in most records, active means well fitted inhibition curve with a large enough effect; inconclusive means small, poorly fitted or top-dose-only effect, or another doubt; inactive means no such curve, though single readings can be large or run the other way.

SMILES	Pf growth 96h	Cycloheximide cs	Pf growth 48h	Shiga toxin inh	HCV inhibitor	HCMV antiviral
Cc1cccc(-c2nc3ccccc3c(=O)[nH]2)c1	12%	23*	-10%[0.00184 µM]	73*	-4%	31
CN(C)C(=O)CCc1ccc2c3c([nH]c2c1)[C@]1(C)[C@@H](C(=O)N2CCOCC2)C[C@H](CC(=O)NCc2cccc(C(F)(F)F)c2)C(=O)N1CC3	nt	nt	nt	nt	-8%	17
CCC(C)NC(=O)c1ccc(-n2c(-c3ccccc3)cc3c2CCCC3)cc1 (centres undefined)	nt	nt	nt	nt	nt	24
COC(=O)C1=C(C)N(Cc2cccc(C(F)(F)F)c2)C(=NCc2ccc3c(c2)OCO3)NC1c1cccc(F)c1 (centres undefined)	nt	nt	nt	nt	nt	-24
CCN(CC)CCOC(=O)c1ccc(NC(=O)c2cn(-c3ccccc3)nc2-c2cccs2)cc1	?	15	?	16	7.9µM*	57
Cc1ccc(CN(c2ccc(C(=O)Nc3ccc4c(c3)OCO4)cc2)S(C)(=O)=O)cc1	-9%	12	nt	17	nt	3
O=C(N[C@H]1CC[C@H](CCNS(=O)(=O)c2ccc(Cl)cc2)O[C@@H]1CO)c1cccc(F)c1	nt	nt	nt	nt	nt	-101*
COc1ccc(OC)c(C(=O)c2ccc(C(=O)Nc3ccc4ccccc4c3)cc2)c1	?	50*	?	+	?	?
COc1ccc(N/C(N)=N/c2nc(C)cc(C)n2)c(OC)c1	7%	0	-11%	2	?	-67*
CCOC(=O)c1ccc(NC(=O)CNC(=O)C2CCCCC2)cc1	17%	-4	4%	-11	2%	4
CN1C(=O)C(CC(=O)N2CCN(C(c3ccccc3)c3ccccc3)CC2)N(C)C1=O (centres undefined)	?	0	12µM*	11	-3%	47
C/C(=N\NC(=O)c1nonc1N)c1cccs1	13%	23*	32%	+	22%	80
CCOC(C[n+]1c(-c2ccccc2)cc(C)cc1-c1ccccc1)OCC	1.5µM*	nt	1.5µM*	nt	-59%	-36
CCOC(=O)[C@]12CCC=C1N(Cc1ccc(Cl)cc1Cl)C(=O)[C@H](CC(=O)NCCCN1CCCC1=O)C2	nt	nt	nt	nt	nt	-6
CCCCc1ccc(NC(=S)N2CCCC(C)C2)cc1 (centres undefined)	194%	21*	32%	41*	-20%	-67*
O=C(CNC(=O)c1ccco1)NCC(=O)OCc1cccc(C(=O)Oc2ccccc2)c1	nt	13*	31%	42*	-4%	nt
COc1ccccc1Nc1nnc(SCC(=O)N2CCCC2)s1	nt	33*	-13%	86	7%	111
c1ccc2c3c([nH]c2c1)CCNC3	46%	-2	?	-6	10%	74
CCOc1ccc(N2C(=O)c3ccccc3C2O)cc1 (centres undefined)	?	45	nt	64*	-2%	80
CCCOc1ccc(Nc2nc(SC)ncc2C(=O)OCC)cc1	nt	nt	nt	nt	nt	16
Cc1c(Cl)cccc1NC(=O)NCc1ccccn1	-4%	15*	-6%	31	1%	15
COc1ccc(C(=O)Nc2ccc3c(c2)N(C2CCCC2)C(=O)c2ccccc2S3)cc1OC	nt	nt	nt	nt	nt	-70*
O=C(Nc1ccc(C(F)(F)F)cc1)c1csc(-c2ccncc2)n1	?	9	?	-16	-2%	49
COc1ccccc1-n1c(SCC(=O)O)nnc1-c1ccc(S(=O)(=O)N2CCCCC2)cc1	12µM*	-3	-6%	39	11%	16
N#Cc1ccccc1OCC(=O)OCC(=O)Nc1ccc2c(c1)OCO2	7%	nt	-6%	nt	13%	?
O=C(CSc1nc2ccccc2c(=O)n1-c1ccc(Cl)cc1)N/N=C/C=C/c1ccccc1[N+](=O)[O-]	9.3µM*	-3	?	-8	?	?
COc1ccccc1C(=O)NC1CCN(C(=O)Nc2ccc(C)cc2)CC1	?	-4	-25%	-6	-28%	-5
Nc1ncncc1-c1ccccc1Cl	nt	nt	nt	nt	8%	0
Cc1cc(Oc2ccc(=O)n(C)n2)nc(Oc2ccc(=O)n(C)n2)n1	10µM*	-4	5%	-3	3%	-1

Assay outcomes (PubChem BioAssay)
